The nature of assay [1]: HPAF-II Cancer Cell Toxicity qHTS against the NCATS CANVASS Library (AID 1347346). Also: nearly all actives have a fitted effect of over 55% in size. Also: potency is read from the fitted curve at half-maximal effect. The procedure, abridged: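 Cytotoxicity in HPAF-II pancreatic cancer cells: 72 h treatment across 11 concentrations, ATP-based CellTiter-Glo luminescence endpoint.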
(In general: Quantitative high-throughput screening tests each substance at several concentrations.)

The nature of assay [2]: UWB1.289 Cancer Cell Toxicity qHTS against the NCATS CANVASS Library (AID 1347347). Also: nearly all actives have a fitted effect of over 60% in size. Also: potency is read from the fitted curve at half-maximal effect. In outline:
(§1)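 1000 cells/well; 4 h settle; 11-pnt titration; 72 h, 37 degrees C, 5% CO2; CellTiter-Glo, 15min RT; luminescence read.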

Assay [3] is described as follows: OV-SAHO Cancer Cell Toxicity qHTS against the NCATS CANVASS Library (AID 1347348). Also: potency is read from the fitted curve at half-maximal effect; nearly all actives have a fitted effect of over 55% in size. The procedure, abridged: as §1
Assay [4] can be described thus: SW1088 Cancer Cell Toxicity qHTS against the NCATS CANVASS Library (AID 1347350). Also: nearly all actives have a fitted effect of over 75% in size. Also: potency is read from the fitted curve at half-maximal effect. In outline:
as §1

The nature of assay [5]: COV-362 Cancer Cell Toxicity qHTS against the NCATS CANVASS Library (AID 1347352). Also: potency is read from the fitted curve at half-maximal effect. The procedure, abridged: (§2)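 qHTS cytotoxicity: compounds tested in 11 concentrations on 1000 seeded cells per well over 72 h; bortezomib served as control; signal from CellTiter-Glo luminescence.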
Assay [6] is described as follows: HPAF-II 12hr Apoptosis Induction qHTS against the NCATS CANVASS Library (AID 1347358). Also: potency is read from the fitted curve at half-maximal effect. In outline:
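Apoptosis in HPAF-II pancreatic cancer cells is scored as caspase 3/7 luminescence following a 12-hour exposure to an 11-point compound series.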

Assay [7] in a line: HEK293 12hr Apoptosis Induction qHTS against the NCATS CANVASS Library (AID 1347361). The procedure, abridged: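 HEK293 cells (500/well, DMEM + 10% FBS) were exposed to natural products across an 11-point series for 12 hours at 37 degrees C. Caspase-3/7 activity was then measured with DEVD luciferase luminescence after 15 min at room temperature.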
Assay [8] is described as follows: qHTS for Hypoxia signaling pathway (HIF-1) agonists against the NCATS CANVASS Library (AID 1347375). The procedure, abridged:
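Inducers of HIF-1 signaling were detected in ME-180 cells bearing an HRE-driven beta-lactamase reporter after 17 h compound exposure. Activity came from CCF4-AM FRET emission ratio (460/530 nm) in qHTS format.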

The nature of assay [9]: Secretion counterscreen for inhibitors of the SERCaMP assay screened against the NCATS CANVASS Library (AID 1347390).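 Also: light from luciferase secreted into medium read as a measure of general secretion.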 Also: potency is read from the fitted curve at half-maximal effect. The procedure, abridged: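 Counterscreen for secretory-pathway interference: after 4 h attachment, SH-SY5Y-GLuc cells were exposed 20 hours to compounds (final 0.001 - 77 uM), then coelenterazine added and GLuc luminescence recorded; Brefeldin A served as control.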
Background: A counterscreen serves to expose hits that act by an unwanted route or on another target.

Assay [10] can be described thus: qHTS for activators of dead-cell proteases activity screened against the NCATS CANVASS Library (AID 1347392).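 Also: luminescence from protease leaking out of membrane-damaged cells cleaving impermeant substrate; rising signal means more cytotoxicity.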 In outline:
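HepG2 cells (2000/well) attached 18 h at 37C, then exposed 5 h to compounds (11-point qHTS). Dead-cell protease activity read as luminescence from cell-impermeant AAF-aminoluciferin substrate after 15 min at room temperature.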

Assay [11] in a line: qHTS for inhibitors of ER calcium dysfunction: SERCaMP assay screened against the NCATS CANVASS Library (AID 1347393). Also: nearly all actives have a fitted effect of over 40% in size. Also: potency is read from the fitted curve at half-maximal effect. The procedure, abridged:
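qHTS in SH-SY5Y reporter cells: 16 h compound pretreatment, 4 h thapsigargin, then secreted Gaussia luciferase measured by luminescence.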

Assay [12] can be described thus: qHTS for inhibitors of Wild type Zika virus screened against the NCATS CANVASS Library (AID 1347396).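 Also: ATP luminescence of surviving cells so rescue from viral cell killing; series mostly up to about 46 µM.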 In outline: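 Vero 766 cells, 1000/well, o/n attach; cpds pin-transferred (11-pt qHTS); WT Zika added; 72 h, 37C, 5% CO2; CellTiter Glo lumi. Uninfected + vehicle = 100% inhibition.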
A short description of assay [13]: KB-8-5-11 Cancer Cell Toxicity qHTS against the NCATS CANVASS Library (AID 1347364). Also: nearly all actives have a fitted effect of over 75% in size. Also: potency is read from the fitted curve at half-maximal effect. In outline:
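Natural products were titrated in 11 points onto KB-8-5-11 cells, 500 per well, and cytotoxicity was scored from CellTiter-Glo luminescence after 72 hr culture.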

Assay [14] is described as follows: qHTS for Antimalaria activity screened against the NCATS CANVASS Library (AID 1347380). Also: nearly all actives have a fitted effect of over 40% in size. Also: potency is read from the fitted curve at half-maximal effect. The procedure, abridged:
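Growth inhibition of asexual erythrocytic P. falciparum Dd2 was quantified by SYBR Green DNA staining. Cultures grew 72 h with compound (11-point series) in hypoxic gas at 37C; lysis and staining lasted 18 h.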

Assay [15] is described as follows: qHTS assay for small molecule disruptors of mitochondrial membrane potential screened against the NCATS CANVASS Library (AID 1347389). Also: nearly all actives have a fitted effect of over 60% in size. Also: potency is read from the fitted curve at half-maximal effect. The procedure, abridged:
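Compounds tested in 11-point qHTS series on HepG2 cells for 1 hr; membrane-potential dye added for 30 min at 37C. Lower red-to-green ratio indicates loss of potential.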

Assay [16] in a line: Redox Reaction Profiling qHTS: Assay Interference Panel against the NCATS CANVASS Library (AID 1347401). In outline:
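Resazurin (5 uM) conversion to resorufin measured with 200 uM DTT in 50 mM HEPES pH 7.3, 50 mM NaCl. Compounds tested in 11-point qHTS series. Fluorescence (ex 525/em 598 nm) read before and after 15 min dark incubation.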

Assay [17] can be described thus: U-118MG Cancer Cell Toxicity qHTS against the NCATS CANVASS Library (AID 1347351). Also: potency is read from the fitted curve at half-maximal effect. In outline:
as §1

The nature of assay [18]: UWB1.289-WTBRCA1 Cancer Cell Toxicity qHTS against the NCATS CANVASS Library (AID 1347354). In outline:
as §2

Assay [19] is described as follows: qHTS for activators of Nrf2/ARE signaling pathway screened against the NCATS CANVASS Library (AID 1347391). Also: nearly all actives have a fitted effect of over 60% in size. Also: potency is read from the fitted curve at half-maximal effect. The procedure, abridged: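 Cells carrying an ARE-driven beta-lactamase reporter (HepG2 background) are dosed for 16 h, then stained with CCF4. Cell viability in the same wells is measured by CellTiter-Glo luminescence.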

Results filed as inconclusive are left out. Activity calls are given as the source filed them. Calls follow the shape of the dose curve; as a rule, active = well fitted curve in the direction sought with a large enough effect; inconclusive = small, poorly fitted or top-dose-only effect, or another doubt; inactive = no such curve, though single readings can be large; an effect the other way counts as inactive or inconclusive.

Take `C/C(=C\[C@H](C)C(=O)/C=C/CC1CC(=O)NC(=O)C1)[C@@H]1OC(=O)/C=C/CC/C=C/C[C@@H](O)[C@@H]1C`: the Potency was 2.98 µM (active) in assay [1]; 2.98 µM (active) in [2]; 2.11 µM (active) in assay [3]; 16.8 µM (active) in assay [4]; 2.36 µM (active) in assay [5]; 10.8 µM (active) in assay [9]. Further, the Potency result in [6], in assay [10] and in assay [11] was “inactive” each time. In addition, the call in assay [7], in assay [8] and in [12] was inactive.

`Cc1cc(C)c(O)c(C(=O)CC2CC(=O)NC(=O)C2)c1`: the Potency entry in assay [4], in assay [15], in assay [10] and in [16] was “inactive” throughout. The result in assay [7], in assay [8] and in [12] was inactive. Further, the Potency is 7.43 µM (active) in assay [13], 2.98 µM (active) in assay [14] and 6.09 µM (active) in assay [9].

Regarding `C=C[C@](Cl)(CBr)CCC=C(C)C`, the Potency result in [1], in [2], in assay [4], in assay [17], in assay [5] and in [18] was “inactive” throughout. The Potency entry in assay [6], in assay [13], in assay [14], in assay [15], in assay [9] and in assay [10] was “inactive” throughout. In addition, the Potency entry in assay [16] was “inactive”. For the same compound, the outcome in assay [7] and in assay [12] was inactive.

Turning to `Oc1ccc(C2Oc3cc(O)c4c(c3[C@@H]2c2cc(O)cc(O)c2)[C@H]2C(c3ccc(O)cc3)c3c(O)cc5c(c3[C@H]2C4c2ccc(O)cc2)[C@H](c2cc(O)cc(O)c2)C(c2ccc(O)cc2)O5)cc1` (some centres not stated), the Potency result in [1], in assay [4], in [17], in assay [6], in [13] and in [9] was “inactive” in each case. For the same compound, the Potency result in assay [19], in assay [10] and in assay [11] was “inactive” in each case. Moreover, in assay [3], the Potency was 16.7 µM (active). Moreover, the compound was classed as inactive in assay [7], in assay [8] and in assay [12].

As to `CC(C)=CCC/C(C)=C/Cc1cc([C@@H]2CC(=O)c3c(cc(O)c(CC=C(C)C)c3O)O2)ccc1O`, the Potency was 14.9 µM (active) in assay [4]; 16.7 µM (active) in [14]; 23.4 µM (active) in assay [15]; 20.9 µM (active) in [19]; 38.4 µM (active) in [11]. For the same compound, the Potency entry in assay [17], in assay [18], in assay [13], in assay [9] and in [10] was “inactive” each time. Moreover, the result in [7], in [8] and in assay [12] was inactive.

On to `COc1cc(/C=C/C(=O)OC[C@@H](Cc2ccc(O)c(OC)c2)[C@@H](COC(=O)/C=C/c2ccc(O)c(OC)c2)Cc2ccc(O)c(OC)c2)ccc1O`, for which the Potency in [1] was 8.41 µM (active); in assay [2], 10.6 µM (active); in assay [3] it was 23.6 µM (active); in assay [4], 8.41 µM (active); in assay [17], 10.6 µM (active); in assay [5], 18.8 µM (active). Also, the Potency was 11.8 µM (active) in [6]; 13.2 µM (active) in [13]; 0.265 µM (active) in [14]; 7.41 µM (active) in [15]; 38.4 µM (active) in [9]; 3.43 µM (active) in assay [11]. In addition, the Potency entry in assay [19] and in assay [16] was “inactive” throughout.
